{"source": "ChEMBL document CHEMBL3988442", "about": "“University of Dundee, Small-Polar-MMV Screening Library” (2021)", "set-up_in_all_cases": "scale not given: direction of the effect not stated beside the values", "key": {"[1]": {"molecular_target": "Protein translocase subunit SecA (Escherichia coli (strain K12)) (UniProt P10408)", "sequence (P10408 whole entry)": "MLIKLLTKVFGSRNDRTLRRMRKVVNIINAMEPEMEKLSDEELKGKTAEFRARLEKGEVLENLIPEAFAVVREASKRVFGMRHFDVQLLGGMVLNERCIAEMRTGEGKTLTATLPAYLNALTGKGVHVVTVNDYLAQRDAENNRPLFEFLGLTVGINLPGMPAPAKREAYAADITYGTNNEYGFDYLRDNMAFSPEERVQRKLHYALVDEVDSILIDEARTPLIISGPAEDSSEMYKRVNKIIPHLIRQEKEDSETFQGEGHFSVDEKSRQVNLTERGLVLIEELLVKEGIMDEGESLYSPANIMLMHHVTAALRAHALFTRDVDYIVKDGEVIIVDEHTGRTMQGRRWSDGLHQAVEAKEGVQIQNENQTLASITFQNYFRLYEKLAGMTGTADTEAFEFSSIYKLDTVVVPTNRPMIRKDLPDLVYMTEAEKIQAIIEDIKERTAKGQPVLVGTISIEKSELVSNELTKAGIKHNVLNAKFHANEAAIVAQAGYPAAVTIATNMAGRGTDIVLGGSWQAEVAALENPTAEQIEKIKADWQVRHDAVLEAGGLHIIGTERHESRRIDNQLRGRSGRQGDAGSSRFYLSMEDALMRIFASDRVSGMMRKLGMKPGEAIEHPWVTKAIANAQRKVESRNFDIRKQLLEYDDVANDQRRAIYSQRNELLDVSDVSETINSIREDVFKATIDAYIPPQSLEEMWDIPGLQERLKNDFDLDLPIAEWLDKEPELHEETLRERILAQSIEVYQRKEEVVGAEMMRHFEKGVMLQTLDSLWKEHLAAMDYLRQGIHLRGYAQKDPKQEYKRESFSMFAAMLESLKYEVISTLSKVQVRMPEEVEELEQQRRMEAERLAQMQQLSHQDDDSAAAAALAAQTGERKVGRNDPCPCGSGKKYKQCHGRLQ", "assay": "Assay to Identify E. coli SecA ATPase Inhibitors", "type": "functional", "details": "30 µM"}, "[2]": {"molecular_target": "T1, Ubiquitin-activating enzyme e1, putative (Leishmania donovani (strain BPK282A1)) (UniProt E9BSI1)", "T1 sequence (whole entry)": "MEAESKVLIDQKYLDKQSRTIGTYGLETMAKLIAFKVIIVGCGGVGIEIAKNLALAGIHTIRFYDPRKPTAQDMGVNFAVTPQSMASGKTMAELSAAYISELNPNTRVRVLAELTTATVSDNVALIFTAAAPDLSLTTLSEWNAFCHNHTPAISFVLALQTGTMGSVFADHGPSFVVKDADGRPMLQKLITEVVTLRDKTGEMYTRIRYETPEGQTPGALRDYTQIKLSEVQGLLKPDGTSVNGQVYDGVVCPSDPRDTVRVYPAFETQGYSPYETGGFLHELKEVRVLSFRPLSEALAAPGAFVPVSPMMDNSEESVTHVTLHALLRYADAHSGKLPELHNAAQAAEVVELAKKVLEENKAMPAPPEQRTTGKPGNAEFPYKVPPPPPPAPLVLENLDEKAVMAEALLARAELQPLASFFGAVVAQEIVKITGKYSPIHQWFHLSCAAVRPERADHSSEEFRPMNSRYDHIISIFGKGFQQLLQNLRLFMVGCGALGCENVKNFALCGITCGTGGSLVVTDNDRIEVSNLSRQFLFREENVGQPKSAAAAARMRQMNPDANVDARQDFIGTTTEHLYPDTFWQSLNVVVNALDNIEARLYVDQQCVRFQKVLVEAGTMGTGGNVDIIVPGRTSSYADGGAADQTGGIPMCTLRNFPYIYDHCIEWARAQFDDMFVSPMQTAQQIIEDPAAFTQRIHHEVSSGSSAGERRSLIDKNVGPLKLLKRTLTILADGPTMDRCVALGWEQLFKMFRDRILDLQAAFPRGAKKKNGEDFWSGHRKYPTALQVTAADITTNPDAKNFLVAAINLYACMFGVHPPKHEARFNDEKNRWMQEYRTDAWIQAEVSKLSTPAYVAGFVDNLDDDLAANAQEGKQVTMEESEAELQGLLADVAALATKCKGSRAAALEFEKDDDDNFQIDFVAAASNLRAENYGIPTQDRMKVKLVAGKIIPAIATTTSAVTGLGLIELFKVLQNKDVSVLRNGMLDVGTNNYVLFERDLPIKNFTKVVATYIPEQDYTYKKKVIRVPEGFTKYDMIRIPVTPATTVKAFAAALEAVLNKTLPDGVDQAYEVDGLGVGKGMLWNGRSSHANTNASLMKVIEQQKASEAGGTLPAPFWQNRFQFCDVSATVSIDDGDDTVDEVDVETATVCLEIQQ", "assay": "Leishmania donovani Ubiquitin Activating Enzyme (LdE1)", "type": "functional", "details": "30 µM"}, "[3]": {"molecular_target": "T2, Aspartate--tRNA(Asp/Asn) ligase (Mycobacterium tuberculosis (strain ATCC 25618 / H37Rv)) (UniProt P9WFW3)", "T2 sequence (whole entry)": "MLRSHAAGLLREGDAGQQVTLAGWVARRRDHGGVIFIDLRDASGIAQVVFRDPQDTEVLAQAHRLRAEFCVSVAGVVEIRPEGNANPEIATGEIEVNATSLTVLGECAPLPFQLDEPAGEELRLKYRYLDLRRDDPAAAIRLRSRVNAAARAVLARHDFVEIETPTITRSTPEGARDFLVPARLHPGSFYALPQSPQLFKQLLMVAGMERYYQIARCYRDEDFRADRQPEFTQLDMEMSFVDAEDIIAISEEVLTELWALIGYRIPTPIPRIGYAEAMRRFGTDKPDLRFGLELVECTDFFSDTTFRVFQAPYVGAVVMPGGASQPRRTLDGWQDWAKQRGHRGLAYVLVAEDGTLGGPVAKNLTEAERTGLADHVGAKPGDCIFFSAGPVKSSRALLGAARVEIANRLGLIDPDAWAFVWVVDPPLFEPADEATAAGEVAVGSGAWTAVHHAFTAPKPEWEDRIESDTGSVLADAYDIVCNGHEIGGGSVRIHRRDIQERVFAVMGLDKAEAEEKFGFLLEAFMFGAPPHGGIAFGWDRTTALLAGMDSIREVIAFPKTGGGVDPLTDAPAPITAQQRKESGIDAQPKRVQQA", "assay": "Assay for Asp RNA synthetase-1 from Mycobacterium tuberculosis", "type": "functional", "details": "30 µM"}, "[4]": {"molecular_target": "AMP-activated protein kinase, AMPK (Homo sapiens) (UniProt P54646+O43741+P54619+Q9UGJ0+Q9Y478+Q13131+Q9UGI9)", "assay": "AMP-dependent Kinase enzyme assay. An in vitro enzyme assay that detects ADP turnover that is directly proportional to AMPK activity. This uses naive AMPK that is activated during the assay with MK-8722", "type": "functional", "details": "30 µM"}, "[5]": {"molecular_target": "Sialic acid-binding Ig-like lectin 9 (Homo sapiens) (UniProt Q9Y336)", "sequence (Q9Y336 whole entry)": "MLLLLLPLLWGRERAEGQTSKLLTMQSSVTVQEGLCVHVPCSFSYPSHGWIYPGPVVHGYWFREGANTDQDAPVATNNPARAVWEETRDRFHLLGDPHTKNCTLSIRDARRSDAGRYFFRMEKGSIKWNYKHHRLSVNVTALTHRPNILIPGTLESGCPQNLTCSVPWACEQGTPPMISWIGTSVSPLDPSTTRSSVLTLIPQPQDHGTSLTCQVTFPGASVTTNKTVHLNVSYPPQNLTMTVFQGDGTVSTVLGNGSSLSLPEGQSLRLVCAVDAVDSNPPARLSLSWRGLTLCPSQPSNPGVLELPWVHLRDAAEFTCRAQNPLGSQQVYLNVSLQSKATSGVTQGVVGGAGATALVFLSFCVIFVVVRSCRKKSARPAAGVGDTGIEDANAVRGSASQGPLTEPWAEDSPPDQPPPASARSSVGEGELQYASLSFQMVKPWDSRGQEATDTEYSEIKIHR", "assay": "Hs-Siglec9 ALPHAscreen SOP 20170721", "details": "10 µM"}, "[6]": {"test_system": "Trypanosoma cruzi", "assay": "Trypanosoma cruzi phosphomannomutase and mannose-1-phosphate guanylyltransferase assay", "type": "functional", "details": "10 µM"}, "[7]": {"molecular_target": "T3, Arginase-2, mitochondrial (Homo sapiens) (UniProt P78540)", "T3 sequence (whole entry)": "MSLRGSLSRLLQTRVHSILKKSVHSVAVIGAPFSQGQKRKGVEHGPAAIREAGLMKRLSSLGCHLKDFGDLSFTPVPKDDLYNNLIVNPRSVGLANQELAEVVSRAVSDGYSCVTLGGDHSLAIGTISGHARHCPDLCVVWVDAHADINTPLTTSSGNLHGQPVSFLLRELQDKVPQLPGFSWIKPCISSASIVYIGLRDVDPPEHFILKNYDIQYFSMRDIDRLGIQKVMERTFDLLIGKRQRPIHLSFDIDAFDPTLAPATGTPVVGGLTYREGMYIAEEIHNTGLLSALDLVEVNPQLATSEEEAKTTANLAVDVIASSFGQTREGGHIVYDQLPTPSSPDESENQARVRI", "assay": "in vitro enzyme assay to detect the production of urea directly proportional to the activity of Arginase II; also: in the data most compounds retested in dose-response had high values", "type": "functional", "details": "33.3 µM"}, "[8]": {"molecular_target": "T4, Proteasome subunit beta (Trypanosoma cruzi) (UniProt O96673)", "T4 sequence (whole entry)": "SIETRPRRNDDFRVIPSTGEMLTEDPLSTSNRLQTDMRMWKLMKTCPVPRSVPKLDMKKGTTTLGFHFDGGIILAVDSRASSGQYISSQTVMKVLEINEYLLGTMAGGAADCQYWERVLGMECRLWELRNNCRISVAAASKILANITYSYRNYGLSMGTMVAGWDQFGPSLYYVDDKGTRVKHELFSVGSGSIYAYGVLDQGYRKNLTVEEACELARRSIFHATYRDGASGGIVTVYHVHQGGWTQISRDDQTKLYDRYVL", "assay": "Trypanosoma cruzi proteasome chymotrypsin-like activity (TcProtChymo) assay; also: in the data most compounds retested in dose-response had high values.", "type": "functional", "details": "9.37 µM"}, "[9]": {"test_system": "N/A", "assay": "Trypanosoma cruzi proteasome luciferase counter-screen", "type": "functional", "details": "9.37 µM"}, "[10]": {"species": "Homo sapiens", "assay": "To identify inhibition of the IFN signalling (Jak-Stat) pathway via expression of an eGFP reporter gene under the control of an IFN-stimulated response element (ISRE) containing MxA promoter.", "type": "functional", "details": "30 µM"}, "[11]": {"molecular_target": "Shiga toxin 2 (Escherichia coli O157:H7) (UniProt P09385+P09386)", "assay": "E. coli 0.157:H7 Shiga Toxin SOP - stx2 screening assay", "type": "functional", "details": "30 µM"}, "[12]": {"molecular_target": "T5, Tyrosyl-tRNA synthetase, putative (Trypanosoma cruzi (strain CL Brener)) (UniProt Q4DSP6)", "T5 sequence (whole entry)": "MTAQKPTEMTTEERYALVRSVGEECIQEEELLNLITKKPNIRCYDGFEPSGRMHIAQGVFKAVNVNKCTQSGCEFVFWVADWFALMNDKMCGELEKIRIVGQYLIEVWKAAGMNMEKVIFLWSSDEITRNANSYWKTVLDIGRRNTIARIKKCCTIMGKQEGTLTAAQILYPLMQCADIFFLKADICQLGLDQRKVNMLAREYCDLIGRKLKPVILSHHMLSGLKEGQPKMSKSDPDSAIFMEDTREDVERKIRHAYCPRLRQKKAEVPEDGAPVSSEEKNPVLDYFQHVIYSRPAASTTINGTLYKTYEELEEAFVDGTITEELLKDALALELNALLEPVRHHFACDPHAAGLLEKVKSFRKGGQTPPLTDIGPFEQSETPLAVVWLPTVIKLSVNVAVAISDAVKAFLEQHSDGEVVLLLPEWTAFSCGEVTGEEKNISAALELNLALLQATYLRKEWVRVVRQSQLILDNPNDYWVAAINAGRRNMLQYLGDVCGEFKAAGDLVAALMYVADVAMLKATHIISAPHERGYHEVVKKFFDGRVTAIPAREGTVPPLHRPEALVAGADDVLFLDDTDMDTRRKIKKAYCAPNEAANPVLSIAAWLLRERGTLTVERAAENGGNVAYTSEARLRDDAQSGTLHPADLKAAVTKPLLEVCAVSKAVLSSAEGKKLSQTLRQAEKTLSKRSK", "assay": "Trypanosoma cruzi tyrosyl tRNA synthetase (TcYRS) _High Tyrosine SOP; also: in the data most compounds retested in dose-response had high values", "type": "functional", "details": "30 µM"}, "[13]": {"molecular_target": "T5, Tyrosyl-tRNA synthetase, putative (Trypanosoma cruzi (strain CL Brener))", "assay": "Trypanosoma cruzi tyrosyl tRNA synthetase (TcYRS) SOP", "type": "functional", "details": "30 µM"}, "[14]": {"molecular_target": "Chromo domain-containing protein 1 (Saccharomyces cerevisiae (strain ATCC 204508 / S288c) (Baker's yeast)) (UniProt P32657)", "sequence (P32657 whole entry, the tested form may be a part)": "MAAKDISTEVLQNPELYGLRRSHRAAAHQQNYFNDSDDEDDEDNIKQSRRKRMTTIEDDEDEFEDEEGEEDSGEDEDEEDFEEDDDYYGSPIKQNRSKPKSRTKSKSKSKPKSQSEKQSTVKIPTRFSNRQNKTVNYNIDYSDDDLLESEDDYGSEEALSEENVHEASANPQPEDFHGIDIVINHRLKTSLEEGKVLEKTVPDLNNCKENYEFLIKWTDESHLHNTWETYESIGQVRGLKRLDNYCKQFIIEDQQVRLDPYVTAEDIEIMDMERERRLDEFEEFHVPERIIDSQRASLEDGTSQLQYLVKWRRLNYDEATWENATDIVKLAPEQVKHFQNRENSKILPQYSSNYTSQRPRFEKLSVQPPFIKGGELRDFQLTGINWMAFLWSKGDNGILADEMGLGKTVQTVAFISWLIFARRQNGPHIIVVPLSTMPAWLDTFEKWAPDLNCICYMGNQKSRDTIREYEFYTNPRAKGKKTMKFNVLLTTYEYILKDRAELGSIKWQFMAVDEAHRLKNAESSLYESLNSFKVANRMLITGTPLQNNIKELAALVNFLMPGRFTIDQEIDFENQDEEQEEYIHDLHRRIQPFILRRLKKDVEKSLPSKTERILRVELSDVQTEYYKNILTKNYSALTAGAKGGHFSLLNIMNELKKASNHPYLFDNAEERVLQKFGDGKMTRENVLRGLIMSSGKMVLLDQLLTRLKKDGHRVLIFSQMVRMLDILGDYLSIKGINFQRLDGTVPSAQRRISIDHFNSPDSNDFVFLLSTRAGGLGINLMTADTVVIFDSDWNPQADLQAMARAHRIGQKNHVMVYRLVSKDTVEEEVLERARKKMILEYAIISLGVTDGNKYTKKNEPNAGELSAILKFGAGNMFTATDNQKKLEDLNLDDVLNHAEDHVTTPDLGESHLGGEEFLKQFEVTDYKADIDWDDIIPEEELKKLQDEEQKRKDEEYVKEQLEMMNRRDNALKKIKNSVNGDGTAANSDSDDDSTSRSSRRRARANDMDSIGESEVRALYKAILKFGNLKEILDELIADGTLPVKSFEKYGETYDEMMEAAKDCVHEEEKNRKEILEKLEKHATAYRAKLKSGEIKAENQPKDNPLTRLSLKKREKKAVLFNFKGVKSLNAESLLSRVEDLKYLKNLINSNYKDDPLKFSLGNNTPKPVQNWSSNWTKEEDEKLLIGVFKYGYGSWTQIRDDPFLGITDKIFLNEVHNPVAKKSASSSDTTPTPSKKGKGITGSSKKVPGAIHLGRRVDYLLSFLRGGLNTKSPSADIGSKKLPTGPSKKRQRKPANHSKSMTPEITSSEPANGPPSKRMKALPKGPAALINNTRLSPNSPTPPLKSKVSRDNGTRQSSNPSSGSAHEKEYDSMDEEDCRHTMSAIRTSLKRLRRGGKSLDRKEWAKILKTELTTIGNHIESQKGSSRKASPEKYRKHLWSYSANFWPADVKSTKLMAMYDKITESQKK", "assay": "ScCHD-1 Enzyme Inhibition Assay; also: in the data most compounds retested in dose-response had high values", "type": "functional", "details": "30 µM"}}, "note": "Several values for one entry are separate records, joined by “and”; a condition that tells them apart may be missing. Identical values can stand only once. For part of these data: Results with a measured potency or affinity are listed apart."}
{"smiles": "CO[C@@H]1CN(Cc2scnc2C)[C@@H]2CCCO[C@@H]21", "values": [{"measurement": "Percent Effect", "setting": "[1]", "result": -5.71, "unit": "%"}, {"measurement": "Percent Effect", "setting": "[2]", "result": 2.7, "unit": "%"}, {"measurement": "Percent Effect", "setting": "[3]", "result": -1.4, "unit": "%"}, {"measurement": "Percent Effect", "setting": "[4]", "result": -6.24, "unit": "%"}, {"measurement": "Percent Effect", "setting": "[5]", "result": 4.17, "unit": "%"}, {"measurement": "Percent Effect", "setting": "[6]", "result": 2.25, "unit": "%"}, {"measurement": "Percent Effect", "setting": "[7]", "result": 3.72, "unit": "%"}, {"measurement": "Percent Effect", "setting": "[8]", "result": "82% and 78.2% and 80%"}, {"measurement": "Percent Effect", "setting": "[9]", "result": "19.6% and 16.4%"}, {"measurement": "Percent Effect", "setting": "[10]", "result": -7.25, "unit": "%"}, {"measurement": "Percent Effect", "setting": "[11]", "result": 8.62, "unit": "%"}, {"measurement": "Percent Effect", "setting": "[12]", "result": 6.45, "unit": "%"}, {"measurement": "Percent Effect", "setting": "[13]", "result": 8.64, "unit": "%"}, {"measurement": "Percent Effect", "setting": "[14]", "result": -1.19, "unit": "%"}]}
{"smiles": "COc1c(Br)cc(Br)cc1CNC(C)Cn1cccn1", "note": "(configuration not stated)", "values": [{"measurement": "Percent Effect", "setting": "[1]", "result": -4.9, "unit": "%"}, {"measurement": "Percent Effect", "setting": "[2]", "result": 23.4, "unit": "%"}, {"measurement": "Percent Effect", "setting": "[3]", "result": 2.09, "unit": "%"}, {"measurement": "Percent Effect", "setting": "[4]", "result": 5.26, "unit": "%"}, {"measurement": "Percent Effect", "setting": "[5]", "result": -2.65, "unit": "%"}, {"measurement": "Percent Effect", "setting": "[6]", "result": -10.9, "unit": "%"}, {"measurement": "Percent Effect", "setting": "[7]", "result": -3.56, "unit": "%"}, {"measurement": "Percent Effect", "setting": "[8]", "result": 1.01, "unit": "%"}, {"measurement": "Percent Effect", "setting": "[10]", "result": 35.9, "unit": "%"}, {"measurement": "Percent Effect", "setting": "[11]", "result": 15.4, "unit": "%"}, {"measurement": "Percent Effect", "setting": "[12]", "result": 4.85, "unit": "%"}, {"measurement": "Percent Effect", "setting": "[13]", "result": 9.76, "unit": "%"}, {"measurement": "Percent Effect", "setting": "[14]", "result": -8.37, "unit": "%"}]}
